Screens: PubChem, National Center for Advancing Translational Sciences (NCATS)
The list is not random: actives were taken first. Their share in the collection is about 10%.
LMNA splice mod = changes lamin A minigene splicing in HeLa cells. AID 1487. hit rate 0.01% among 200,000. HeLa LMNA splicing GFP/RFP minigene ratio, 48 h. Potency, µM (series often up to 46.1 µM), most hits filed as inhibitors; active means well fitted inhibition curve with a large enough effect in the signal ratio, with a control signal flat, not every such curve was filed as active; inconclusive means small, poorly fitted or top-dose-only effect, or effect the other way, or a change in a side signal; the % refers to the signal ratio
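S3 HeLa stable clones carrying a lamin A-EGFP splicing minigene plus DsRed2 were seeded at 600 cells/well in Opti-MEM with 2% FBS, pin-dosed and incubated 48 h at 37°C. Acumen cytometry (488 nm) gave the GFP/RFP total-intensity ratio.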
PNC inhibitor = inhibitors of perinucleolar compartment assembly; PC3M PTB-GFP, PNC prevalence imaging, 16 h; active compounds read low; activity change (PNC), negative = inhibition, % at 10 µM; hit rate 3.1% among 140,000;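 active means readout at or below -70, meaning at least 70% loss of cells showing the perinucleolar compartment, a nuclear body marking cancer cells; inconclusive means readout between -30 and a set limit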
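Read-out is percentage of cells bearing a perinucleolar compartment, from automated 20x imaging of fixed, Hoechst-stained PC3M PTB-GFP cells. Cells were seeded 4 h, then exposed 16 h to compound (23 nl of library stock) in duplicate plates.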
ALDH1A1 inh = blocks purified human ALDH1A1 activity; Purified ALDH1A1, NADH fluorescence, propionaldehyde substrate; hit rate 7.3% among 220,000; Potency, µM (titrated, usually from 75.3 µM), actives largely listed as inhibitors; P00352
Target sequence (P00352 whole entry, looked up): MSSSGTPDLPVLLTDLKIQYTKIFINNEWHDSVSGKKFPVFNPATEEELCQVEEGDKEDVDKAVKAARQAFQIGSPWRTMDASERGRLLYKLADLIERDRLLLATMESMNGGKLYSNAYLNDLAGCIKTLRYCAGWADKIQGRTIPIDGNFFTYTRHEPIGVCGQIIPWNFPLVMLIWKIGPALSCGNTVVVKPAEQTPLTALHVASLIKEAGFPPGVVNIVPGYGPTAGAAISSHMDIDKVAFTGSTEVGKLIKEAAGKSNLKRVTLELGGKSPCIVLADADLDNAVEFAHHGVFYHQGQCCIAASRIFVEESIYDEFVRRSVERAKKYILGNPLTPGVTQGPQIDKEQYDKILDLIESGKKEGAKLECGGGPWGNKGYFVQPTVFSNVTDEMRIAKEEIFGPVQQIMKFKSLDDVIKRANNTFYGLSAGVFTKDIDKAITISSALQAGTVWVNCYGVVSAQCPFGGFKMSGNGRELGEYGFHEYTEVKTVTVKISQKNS
HPGD inh = inhibitors of human 15-hydroxyprostaglandin dehydrogenase (HPGD). P15428. hit rate 4.3% among 150,000. Potency, µM, most hits filed as inhibitors. purified HPGD, NADH fluorescence kinetic, PGE2 substrate. AID 894
Target sequence (P15428 whole entry, looked up): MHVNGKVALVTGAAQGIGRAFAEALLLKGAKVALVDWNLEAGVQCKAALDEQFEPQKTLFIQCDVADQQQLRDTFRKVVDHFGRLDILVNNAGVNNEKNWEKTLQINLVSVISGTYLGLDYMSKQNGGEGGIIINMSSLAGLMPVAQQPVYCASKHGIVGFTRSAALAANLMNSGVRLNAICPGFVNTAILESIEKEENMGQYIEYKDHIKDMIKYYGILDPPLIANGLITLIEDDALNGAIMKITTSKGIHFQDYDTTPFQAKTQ
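NADH formation kinetics: reaction with 30 uM PGE2 and 1 mM NAD+ (final), 20 nM enzyme, Tris-HCl pH 8 with Tween 20, after 15 min compound preincubation at room temperature. Fluorescence change, last versus first of five reads.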
ALOX12 inhib = blocks human 12-lipoxygenase activity. purified 12-hLO, xylenol orange hydroperoxide absorbance. Potency, µM (doses to about 57.1 µM), actives largely listed as inhibitors. hit rate 0.12% among 150,000. AID 1452; active means well fitted inhibition curve with a large enough effect; inconclusive means small, poorly fitted or top-dose-only effect; further: nearly all actives have a fitted effect of over 55% in size
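Hydroperoxide output read as Fe(III)-xylenol orange absorbance, 573-to-405 nm ratio, after 30 min reaction with 40 uM arachidonic acid. Enzyme: 150 nM purified human 12hLO, 15 min compound preincubation; 25 mM Hepes pH 7.0, room temperature.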
A number is an active result; [ ] = remark or other dose. Unless noted, the call rests on the fitted dose curve; in most records, active means well fitted inhibition curve with a large enough effect (not every such curve was filed as active); inconclusive means small, poorly fitted or top-dose-only effect, or another doubt; inactive means no such curve, though single readings can be large or run the other way.

How did CS(=O)(=O)CCC(C(=O)OCc1ccc(Br)cc1)N1C(=O)c2ccccc2C1=O (centres undefined) do in these assays?
LMNA splice mod: inactive; PNC inhibitor: inactive; ALDH1A1 inh: inactive; HPGD inh: inactive; ALOX12 inhib: inactive

What do the screens show for `CC(C)Oc1ccc(CNC(=O)CN2C(=O)CCn3nc(-c4cn(C)c5ccccc45)cc32)cc1`?
LMNA splice mod: inactive

Results for COC(=O)c1ccc(-c2ccc(C(=O)N3CCCN(C)CC3)cc2)cc1 ?
LMNA splice mod: inconclusive; PNC inhibitor: inactive; ALDH1A1 inh: inactive; HPGD inh: 1.3µM; ALOX12 inhib: inactive

Results for Cc1cccc(C)c1OCc1nnc(SCC(=O)Nc2ccccc2F)o1 ?
LMNA splice mod: inactive; PNC inhibitor: inactive; ALDH1A1 inh: inconclusive; HPGD inh: inactive; ALOX12 inhib: inactive

How did CCOC(=O)c1c(C)[nH]c(C2=NNC(=Nc3ccc(OCC)cc3)SC2)c1C do in these assays?
LMNA splice mod: inconclusive; PNC inhibitor: inactive; ALDH1A1 inh: inconclusive; HPGD inh: inactive; ALOX12 inhib: inactive

Results for CCN(CC)c1nc(N)c2c(N)n(-c3ccccc3C)c(=S)c(C#N)c2c1C#N ?
LMNA splice mod: inactive; PNC inhibitor: inactive; ALDH1A1 inh: inconclusive; HPGD inh: 20µM; ALOX12 inhib: inactive

Results for O=C(NC(=S)Nc1cccc(NC(=O)c2ccccc2Cl)c1)c1cccs1 ?
LMNA splice mod: inactive; PNC inhibitor: inactive; ALDH1A1 inh: 4.47µM; HPGD inh: inactive; ALOX12 inhib: inactive

What do the screens show for `O=C(N1CCCCC1)N1CCN(c2ccc(Cl)cc2)CC1`?
LMNA splice mod: inconclusive; PNC inhibitor: inactive; ALDH1A1 inh: 7.9µM; HPGD inh: inconclusive; ALOX12 inhib: inactive

Results for Cc1ccccc1-c1nsc(SCC(=O)NCc2ccc3c(c2)OCO3)n1 ?
LMNA splice mod: inactive; PNC inhibitor: inactive; ALDH1A1 inh: 22µM; HPGD inh: inactive; ALOX12 inhib: inactive

Results for COc1ccc(C(NC(=O)/C=C/c2ccco2)c2ccc(OC)c(OC)c2)cc1OC ?
LMNA splice mod: inactive; PNC inhibitor: inconclusive; ALDH1A1 inh: inconclusive; HPGD inh: inactive; ALOX12 inhib: inactive

What do the screens show for `CC(=O)Oc1ccccc1N(C(C)=O)S(=O)(=O)c1ccc(C)cc1`?
LMNA splice mod: inactive[9.22 µM]; ALDH1A1 inh: inactive

What do the screens show for `CCCOC(=O)CC1C(=O)NCCN1C(=O)OC(C)(C)C` (centres undefined)?
LMNA splice mod: inactive; ALDH1A1 inh: inactive

What do the screens show for `COc1ccccc1CNC(=O)CCc1c(C)nn(-c2ccc(N3CCCCC3)nn2)c1C`?
LMNA splice mod: inactive

What do the screens show for `CCOc1cccc(C(=O)Nc2cc(-c3nn4c(C)nnc4s3)ccc2C)c1`?
LMNA splice mod: inactive; PNC inhibitor: inactive; ALDH1A1 inh: inactive; HPGD inh: inactive; ALOX12 inhib: inactive

Results for O=c1c2c3c(sc2ncn1/N=C/c1ccccc1)CCCC3 ?
LMNA splice mod: inactive; PNC inhibitor: inactive; ALDH1A1 inh: 11.2µM; HPGD inh: inactive; ALOX12 inhib: inactive

Results for COc1ccc2c(c1OC)C(=O)N(c1cccc(C)c1)C2=O ?
LMNA splice mod: inactive; PNC inhibitor: inactive; ALDH1A1 inh: 5.01µM; HPGD inh: inactive; ALOX12 inhib: inactive

Results for CC(=O)c1ccc(NC(=O)CN2C(=O)CCC2=O)cc1 ?
LMNA splice mod: inactive; ALDH1A1 inh: inactive

How did CCN(CC(=O)NC1CCCCCC1)S(=O)(=O)c1ccccc1 do in these assays?
LMNA splice mod: inactive; PNC inhibitor: -80; ALDH1A1 inh: inactive; HPGD inh: inactive; ALOX12 inhib: inactive

What do the screens show for `COc1ccc(CNC(=O)c2c([S-])n(-c3ccc(C)cc3)c3cccc[n+]23)cc1`?
LMNA splice mod: inactive; ALDH1A1 inh: inconclusive

Results for COCCOC(=O)c1[nH]c2c(c1C)C(=O)CC(c1ccc(F)cc1)C2 (centres undefined) ?
LMNA splice mod: inactive; PNC inhibitor: inconclusive; ALDH1A1 inh: inactive; HPGD inh: inactive; ALOX12 inhib: inactive

What do the screens show for `Cc1ccc(CNC(=O)CN2C(=O)C3(SCC(=O)N3c3ccc(F)c(F)c3)c3ccccc32)cc1` (centres undefined)?
LMNA splice mod: inactive

What do the screens show for `O=C1CCCN1CCCNCC(=O)N1c2ccccc2Sc2ccccc21`?
LMNA splice mod: inactive; PNC inhibitor: inactive; ALDH1A1 inh: 35µM; HPGD inh: inactive; ALOX12 inhib: inactive

Results for CN(C)c1ccc(/C=N/NC(=O)c2sccc2-n2cccc2)cc1 ?
LMNA splice mod: inconclusive; ALDH1A1 inh: 20µM

How did COc1ccc(-n2ncc(C(=O)N3CCN(C(=O)c4ccco4)CC3)c2C2CCN(C(=O)OC(C)(C)C)CC2)cc1 do in these assays?
LMNA splice mod: inactive

Results for Cc1cc(-c2n[nH]c(=S)n2/N=C/c2cc([N+](=O)[O-])ccc2Cl)n[nH]1 ?
LMNA splice mod: inactive; PNC inhibitor: inactive; ALDH1A1 inh: inconclusive; HPGD inh: 25µM; ALOX12 inhib: inactive

How did Cc1ccc(NC(=O)Cn2cnc3cc([N+](=O)[O-])ccc3c2=O)cc1 do in these assays?
LMNA splice mod: inactive; ALDH1A1 inh: inactive

What do the screens show for `CCCc1cc(=O)[nH]c(SCC(=O)Nc2ccc(OC(F)F)cc2)n1`?
LMNA splice mod: inactive; PNC inhibitor: -94; ALDH1A1 inh: inactive; HPGD inh: inactive; ALOX12 inhib: inactive

Results for OCCN(CC(O)Cn1ccc2ccccc21)CC(O)Cn1ccc2ccccc21 (centres undefined) ?
LMNA splice mod: inactive; PNC inhibitor: inactive; ALDH1A1 inh: 28µM; HPGD inh: inactive; ALOX12 inhib: inactive

How did CCOC(=O)C1=C(Cn2cnc3ccccc32)NC(=O)NC1c1cc(C)ccc1C (centres undefined) do in these assays?
LMNA splice mod: inactive; PNC inhibitor: inactive; ALDH1A1 inh: inactive; HPGD inh: inactive; ALOX12 inhib: inactive

How did Cc1sc2nc(CN3CCOCC3)nc(NS(=O)(=O)c3ccccc3)c2c1C do in these assays?
LMNA splice mod: inactive; PNC inhibitor: inactive; ALDH1A1 inh: inconclusive; HPGD inh: inactive; ALOX12 inhib: inactive

Results for Cc1ccc(C(=O)N2CCSCC2)cc1 ?
LMNA splice mod: inactive; PNC inhibitor: inactive; ALDH1A1 inh: inactive; HPGD inh: 0.28µM; ALOX12 inhib: inactive

How did CC(C)c1ccc(NC(=O)c2ccc(=O)n(Cc3ccccc3)c2)cc1 do in these assays?
LMNA splice mod: inactive

What do the screens show for `OC1(c2cccc(C(F)(F)F)c2)CCN(c2ncnc3c2[nH]c2ccc(F)cc23)CC1`?
LMNA splice mod: inconclusive; PNC inhibitor: inactive; ALDH1A1 inh: inconclusive; HPGD inh: inconclusive; ALOX12 inhib: 17.8µM

What do the screens show for `Cc1nnc(NC(=O)CSc2nnc(-c3ccco3)o2)s1`?
LMNA splice mod: inactive[9.22 µM]; ALDH1A1 inh: inactive

How did O=C1Cc2ccccc2N1c1ccccc1 do in these assays?
LMNA splice mod: inactive; PNC inhibitor: inactive; ALDH1A1 inh: inactive; HPGD inh: 35µM; ALOX12 inhib: inactive

Results for COc1ccc(-n2c3c(cc(C#N)c2=O)C(=O)CCC3)cc1 ?
ALDH1A1 inh: inactive

How did O=Cc1ccc(Oc2ccc(F)cc2)nc1 do in these assays?
LMNA splice mod: inactive[9.22 µM]; ALDH1A1 inh: 16µM

Results for COc1ccc(-n2c(=O)c(-c3ccc(Cl)cc3)nc3cncnc32)cc1 ?
ALDH1A1 inh: inactive; HPGD inh: inactive; ALOX12 inhib: inactive

How did CC1(C)Cc2nc3oc4c(NCc5ccccc5)ncnc4c3cc2CO1 do in these assays?
LMNA splice mod: inactive; PNC inhibitor: inactive; ALDH1A1 inh: inconclusive; HPGD inh: inconclusive; ALOX12 inhib: inactive
